Compound activity (PubChem)
In the library only some 17% were active in any assay of this set; here they are far more common.
TGFb SMAD3 inh = TGF-b pathway inhibition | 1.2% of 410,000 active | Potency, µM (doses to about 46.1 µM), inactives show at the highest dose activity, negative = inhibition, usual class: inhibitors | HepG2 CAGA-GFP TGF-b/SMAD3 reporter, GFP fluorescence, 18 h; TGF-beta stimulated, 500 pg/mL final; also: % is scaled to controls: 0 for no effect and ±100 for the full control effect; nearly all actives have a fitted effect of over 65% in size
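Inhibition was scored as loss of TGF-beta-induced (500 pg/mL final, 18 hours, 37 degrees C) GFP in HEPG2 cells carrying a CAGA-GFP reporter, in DMEM with 1% FBS. Well GFP was summed per cell; Activity was normalised to unstimulated and stimulated DMSO wells, then concentration-response fitting.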
TDP1 cell noCPT = qHTS for Inhibitors of human tyrosyl-DNA phosphodiesterase 1 (TDP1): qHTS in cells in absence of CPT | DT40 Tdp1-/- hTDP1 cells, no CPT, ATP luminescence, 48 h | Potency, µM (highest dose often 46.2 µM), inactives show at the highest dose activity change, negative = growth inhibition, most hits filed as inhibitors | 15% of 420,000 active; also: % is scaled to controls: 0 for no effect and ±100 for the full control effect; nearly all actives have a fitted effect of over 55% in size
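Growth kinetics read by CellTiter-Glo luminescence after ≥48 hr at 37 °C. Cells: DT40 Tdp1-/- stably carrying human TDP1, 400 per well, compound exposure in the absence of CPT (DMSO vehicle).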
TDP1 cell CPT = DT40-hTDP1 cell growth loss with CPT; chicken DT40 Tdp1-/-;hTDP1 cells + 20 nM CPT, ATP luminescence, 48 h; 12% of 420,000 active; Potency, µM (doses to about 46.2 µM), for the others: at the highest dose activity change, negative = growth inhibition, usual class: inhibitors; also: % is scaled to controls: 0 for no effect and ±100 for the full control effect; nearly all actives have a fitted effect of over 55% in size
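Chicken DT40 Tdp1-/- cells stably complemented with human TDP1 were seeded at 400 cells/well in medium containing 20 nM camptothecin, exposed to pin-transferred compounds, and grown at 37 °C for at least 48 hr. Viability was read as ATP luminescence.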
HepG2 viability = counter-screen for TGF-b inhibitors: cytotoxicity in HepG2 cells; HepG2 CAGA-GFP viability, ATP luminescence, 18 h; Potency, µM (series often up to 46.1 µM), inactives show top-dose activity change, negative = cytotoxicity, hits mostly cytotoxic; 0.76% of 410,000 active; AID 588856
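CellTiter-Glo luminescence gave cytotoxicity after 18 hours at 37 degrees C. The cells were HepG2 CAGA-GFP in 1% FBS DMEM, stimulated with 500 pg/mL TGF-beta after compound addition. %Activity was normalised to no-cell wells (complete cell-killing) and DMSO (no toxicity), and curves were fitted and classified.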
ATXN2 expr inh = inhibitors of ATXN2 expression | 0.72% of 360,000 active | HEK-293 ATXN2-luciferase reporter, luminescence, 24 h | Potency, µM (titrated, usually from 57 µM), for the others: at the highest dose activity change, negative = inhibition, most hits filed as inhibitors; also: % is scaled to controls: 0 for no effect and ±100 for the full control effect; nearly all actives have a fitted effect of over 55% in size
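qHTS (up to 57 uM final) was run with 24 h compound exposure of reporter cells at 37 °C. Each well was multiplexed: SteadyGlo luminescence measured ATXN2-luciferase expression after a fluorogenic Gly-Phe-AFC viability readout (25 uM final).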
S2 tox = cell viability loss in ATXN counter-screen | S2 cells (HEK-293 line with an ATXN2-luciferase reporter) viability, CellTiter-Fluor protease fluorescence, 24 h | Potency, µM (series often up to 56.7 µM), actives largely listed as cytotoxic | 0.49% of 400,000 active; also: nearly all actives have a fitted effect of over 40% in size
An asterisk follows results filed as active; i = inactive; u = inconclusive; x = no result shown; [ ] = another dose, or the depositor's remark. Calls follow the shape of the dose curve; as a rule, active = well fitted curve in the direction sought with a large enough effect; inconclusive = small, poorly fitted or top-dose-only effect, or another doubt; inactive = no such curve, though single readings can be large; an effect the other way counts as inactive or inconclusive. Potency is read from the fitted curve at half-maximal effect.

SMILES | TGFb SMAD3 inh | TDP1 cell noCPT | TDP1 cell CPT | HepG2 viability | ATXN2 expr inh | S2 tox
CCOC(=O)c1nnn(-c2nc(N(C)C)nc(N(C)C)n2)c1C | u | -9.7% | 10.2% | 4.2% | -23.8% | i
O=C(Cn1cc(SCc2ccc(F)cc2)c2ccccc21)N1CCCCC1 | u | 16.4µM* | 16.4µM* | -34.5% | x | x
COc1cc(Cl)ccc1OCc1cc(C(=O)N(C)C2CC(C)(C)NC(C)(C)C2)no1 | -3.2% | u | -13.1% | -31.6% | -2.7% | i
CN1CCN(S(=O)(=O)c2cccc(C(=O)NCCC3=CCCCC3)c2)CC1 | -3.5% | u | u | 2.5% | -1.9% | i
CCOc1cc(CNCCc2ccc(S(N)(=O)=O)cc2)ccc1OCC(=O)NC(C)(C)C | 1.9% | u | u | 1.7% | -8.0% | x
N#Cc1ccccc1Sc1ccccc1C(=O)OCc1nnc(-c2ccccc2)o1 | 15.4% | u | u | -6.1% | 7.3% | i
C=CCOc1ccc(CN(C)CC(O)COc2cccc3ccccc23)cc1 (stereo not drawn) | 17.8µM* | u | u | 12.6µM* | -25.4% | i
Oc1ccc(-c2nc(-c3ccc(F)cc3)c(-c3ccncc3)[nH]2)cc1 | u | 6.51µM* | u | -34.1% | u | i
CCN1C(=O)C(O)(C2COC(C)(C)CC2=O)c2ccccc21 (stereo not drawn) | 0.6% | 8.2µM* | 13µM* | 7.4% | 0.9% | i
Cc1cccc(NC(=O)c2ncn3c2C(=O)N[C@@H](C)C3)c1 | 0.5% | u | 3.9% | -17.4% | 2.8% | i
COc1ccc(N(C(=O)c2cnccn2)C(C(=O)NCc2ccccc2)c2ccc(O)cc2)cc1 (stereo not drawn) | -1.5% | 0.1% | 11.7% | -1.4% | 18.9% | x
CCN1CCN(CCNC(=O)c2ccc3c(c2)N(Cc2ccc(F)cc2)C(=O)/C(=C/c2ccccc2)S3)CC1 | u | 8.2µM* | 11.6µM* | -185.4% | u | u
CC1(C(=O)NS(=O)(=O)C2CC2)CCCN(C(=O)c2ccccc2C(F)(F)F)C1 (stereo not drawn) | 18.9% | 5.8µM* | 6.51µM* | 6.6% | 0.8% | i
COC(=O)c1c(C)[nH]c(C(=O)OCC(=O)c2c(N)n(CC(C)C)c(=O)n(C)c2=O)c1C | -17.8% | 14.6µM* | u | -3.5% | u | i
COc1ccc(N2C(=S)N(C(=O)c3ccccc3)C(=Nc3ccccc3)C2=Nc2ccccc2)cc1 | -1.6% | 18.4µM* | u | -31.4% | 15.3% | i
Cc1c2cnn(-c3ccccc3)c(=O)c2c(C)n1CC(=O)N1CCN(c2ccc(F)cc2)CC1 | u | 14.6µM* | 20.6µM* | -26.3% | -13.4% | i
O=C1CC(c2ccccc2)CC(O)=C1C=Nc1ccc(Cl)cc1 (stereo not drawn) | 20.7% | -10.9% | -7.9% | 1.8% | x | i
CCn1cc(C(=O)NCCc2ccc(OC)c(OC)c2)c(=O)c2cc(S(=O)(=O)N3CCc4ccccc4C3)ccc21 | u | 25.9µM* | u | -17.6% | -9.2% | i
CCOC(=O)c1c(NC(=O)COC(=O)c2nc(Cl)ccc2Cl)sc(C(=O)N(C)C)c1C | 17.2% | 1.4% | 2.1% | 3.1% | -5.8% | i
CCc1ccc(CNC(=O)c2ccc(OC3CCN(C(=O)COC)CC3)cc2)nc1 | -27.9% | u | -10.4% | -28.9% | 3.9% | i
COc1cccc(N2CCN(C(=O)/C=C/c3ccco3)CC2)c1 | -25.4% | -20.4% | 5.2% | 2.4% | 3.8% | i
O=C(CCCn1c(=O)c2ccccc2n(Cc2ccccc2)c1=O)NCc1ccco1 | 7.7% | 14.6µM* | 11.6µM* | 0.4% | -6.1% | i
CC(C)Cn1c(N)c(C(=O)CSc2nncs2)c(=O)n(C)c1=O | 6.3% | u | u | 4.9% | 0.5% | i
O=C(NCc1ccccc1Cl)c1cc2c(s1)-c1ccc(Cl)cc1SC2 | 0.2% | u | u | -8.5% | -0.2% | i
N#C/C(=C\c1ccc(Oc2ccc(C(F)(F)F)cc2[N+](=O)[O-])cc1)c1nc2ccccc2[nH]1 | u | 20.6µM* | -74.3% | -17.9% | -24.5% | i
SMILES | TGFb SMAD3 inh | TDP1 cell noCPT | TDP1 cell CPT | HepG2 viability | ATXN2 expr inh | S2 tox
CCCCCCCCCCCCCC(=O)Nc1ccc(/C=C/c2ccnc3ccccc23)cc1 | 4.2% | 17.8µM* | 11.2µM* | -8.3% | x | x
O=C(c1cc([N+](=O)[O-])ccc1Cl)N1CCc2ccccc21 | u | -27.6% | -21.9% | 22.4% | -10.6% | i
O=C(Cn1nc(CNc2ccc(Cl)cc2)[n+]2c1CCCCC2)c1ccc(Br)cc1 | 0.0% | u | 23.1µM* | -37.5% | -5.7% | i
CCCn1c(SCC(=O)N2N=C3/C(=C/c4ccc(OC)cc4)CCCC3C2c2ccc(OC)cc2)n[nH]c1=O (stereo not drawn) | 12.6µM* | u | u | -64.8% | u | x
CN(Cc1ccccc1)C1(CNC(=O)CCC(F)(F)F)Cc2ccccc2C1 | -0.2% | u | u | 10.1% | 6.4% | i
Cc1ccc(CNc2ccc3c(c2)ncn3C(C)(C)C)cc1 | -4.4% | u | u | -11.5% | 60.4% | i
CCC1=[N+](CC(=O)c2ccc(C)cc2)CCn2c(C)ccc21 | -36.2% | 2.06µM* | 2.91µM* | -28.2% | 36.4% | i
CC1(C)CC(NCCN2CCN(C3=CC(=C(C#N)C#N)CC(C)(C)C3)CC2)=CC(=C(C#N)C#N)C1 | 14.7% | 13µM* | 18.4µM* | 6.2% | -15.9% | i
Brc1cccc(-c2nc3ccc(Br)cn3c2Cc2ccccc2)c1 | u | u | u | -21.5% | 51.9% | u
COc1ccccc1OC(=O)CCN1c2ccccc2Sc2ccccc21 | 0.4% | -17.6% | 0.3% | 2.9% | 3.5% | i
CS(=O)(=O)N(CC(=O)N1CCOCC1)c1cccc([N+](=O)[O-])c1 | -20.4% | -7.3% | 0.0% | 4.0% | x | u
CCOC(=O)c1oc2ccccc2c1COC(=O)C(C)NC(=O)c1ccco1 (stereo not drawn) | 1.0% | u | u | -3.0% | x | i
O=C1c2cccc(OCC(=O)N3N=C(c4cccs4)CC3c3ccc(F)cc3)c2CCN1Cc1cccnc1 (stereo not drawn) | u | 10.3µM* | 9.2µM* | -18.9% | u | u
COc1ccc(C(=O)c2c(N)c(-c3nc(-c4ccccc4)cs3)c3ccccn23)cc1 | 7.6% | u | u | -16.9% | 5.9% | i
COc1cc(N2CN=c3s/c(=C\c4ccccn4)c(=O)n3C2)cc(OC)c1OC | -1.4% | -26.0% | -5.5% | -31.8% | 9.1% | i
